Structures can show the parent of a compound that is named as a salt.
What follows are molecules tested on primary human hepatic stellate cells (donor 1) (assay: COL1A1 mRNA fold change vs DMSO (normalised to PSMB2); higher = more COL1A1 expression, active = hit call of the paper). Details: 48 h.
Procedure: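 Secondary qRT-PCR screen in primary human HSCs (donor 1), 384-well plates, with compounds dispensed in quadruplicate and incubated for 48 h. Cells-to-CT lysates were used for multiplexed TaqMan qPCR of ACTA2 or COL1A1 with PSMB2 as reference. Fold changes versus DMSO come from a linear model (Ct_gene ~ Ct_PSMB2 + plate + chemical). A hit is defined as COL1A1 and ACTA2 FC <0.5 (FDR <0.05) with PSMB2 between 0.2 and 2.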

Structure (SMILES)	COL1A1 mRNA fold change
Cc1cc(C(=O)Nc2cc(Nc3ccc4c(/C=C/c5ccccn5)n[nH]c4c3)ccc2F)n(C)n1 (33.3333 µM)	0.363 (active)
OCCN1CCN(CCCN2c3ccccc3Sc3ccc(C(F)(F)F)cc32)CC1 (33.3333 µM)	0.0645 (inactive)
CNCc1ccc(-c2[nH]c3cc(F)cc4c3c2CCNC4=O)cc1 (33.3333 µM)	0.83 (inactive)
O=C(Nc1ncc(SCCN2CCCC2)s1)[C@]1(c2ccc(S(=O)(=O)C3CC3)cc2)C[C@H]1C1CCCCC1 (11.1 µM)	0.0203 (active)
CN1CCN2c3ccccc3Cc3ccccc3C2C1 (stereo unspecified) [Mianserin hcl] (25.2333 µM)	0.529 (inactive)
CCNC(=O)c1noc(-c2cc(C(C)C)c(O)cc2O)c1-c1ccc(CN2CCOCC2)cc1 (11.1 µM)	1.09 (inactive)
CNCc1ccc(-c2cc(-c3nc(-c4ccc(S(=O)(=O)C(C)C)cc4)cnc3N)on2)cc1 (11.1 µM)	0.0438 (inactive)
COc1ccc(NS(=O)(=O)c2sc3ccc(Cl)cc3c2C)cc1N1CCNCC1 (33.3333 µM)	0.0858 (active)
CN(C)C/C=C(/c1ccc(Br)cc1)c1cccnc1 [Zimelidine dihydrochloride] (11.1 µM)	2.1 (inactive)
O=C(O[C@H]1CN2CCC1CC2)N1CCc2ccccc2[C@@H]1c1ccccc1 [Solifenacin succinate] (33.3333 µM)	0.375 (active)
CC(C)c1cc(-c2n[nH]c(=O)n2-c2ccc3c(ccn3C)c2)c(O)cc1O [Ganetespib (STA-9090)] (33.3333 µM)	1.04 (inactive)

Source: the supplement of paper PMC9135407
